# Experimental data as given in PubChem BioAssay AID1645855 (Buhrlage Lab, Dana-Farber Cancer Institute and Novartis …, 2021).
# Hit rate of the full screen: of about 47,000 compounds, about 3,100 (6.6%) were called active. No stated cut-off is given here; in the data, active means inhibition above about 30%; inactive means the rest. The list comes from a sample in which actives are over-represented; it also holds similar structures and randomly drawn compounds.
# Target: Ubiquitin carboxyl-terminal hydrolase 17-like protein 5 (Homo sapiens) (UniProt A8MUK1)
# Sequence (A8MUK1 whole entry, looked up): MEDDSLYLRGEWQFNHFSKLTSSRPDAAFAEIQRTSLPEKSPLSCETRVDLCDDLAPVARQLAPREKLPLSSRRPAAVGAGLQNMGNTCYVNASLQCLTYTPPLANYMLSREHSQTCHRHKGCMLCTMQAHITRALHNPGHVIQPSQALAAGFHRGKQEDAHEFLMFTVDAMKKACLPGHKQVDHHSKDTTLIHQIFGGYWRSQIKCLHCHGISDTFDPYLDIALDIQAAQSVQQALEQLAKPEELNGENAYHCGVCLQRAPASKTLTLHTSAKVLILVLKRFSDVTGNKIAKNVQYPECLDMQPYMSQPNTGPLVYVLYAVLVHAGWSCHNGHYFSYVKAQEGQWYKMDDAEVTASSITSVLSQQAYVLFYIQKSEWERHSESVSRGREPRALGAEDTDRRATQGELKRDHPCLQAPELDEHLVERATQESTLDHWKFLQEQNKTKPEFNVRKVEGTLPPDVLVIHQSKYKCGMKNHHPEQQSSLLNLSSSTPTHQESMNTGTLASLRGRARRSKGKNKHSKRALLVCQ
# Experiment: inhibitors of human USP17 deubiquitinase (AID 1645855)
# Details: purified USP17, Ub-rhodamine cleavage fluorescence, 3 h; at 50 µM; stronger effect = higher value
row,SMILES,inhibition
1,COc1ccc(CCNC(=O)CSc2cn(CCNC(=O)c3ccccc3C)c3ccccc23)cc1OC,18.8% (inactive)
2,COc1ccc(F)c([C@@H]2NC(=O)CC[C@H]2NCc2cccc(O)c2)c1,-6.39% (inactive)
3,Cc1noc(C)c1CC(=O)N1CCN(c2ccccc2F)CC1,20.5% (inactive)
4,CCCCc1nc2sc3c(SCC(=O)NCc4ccccc4)ncnc3c2c2c1CCC2,44.6% (active)
5,O=C(CSc1cn[nH]n1)Nc1ccc(F)c(Cl)c1,0.831% (inactive)
6,O=C(O)c1cc(S(=O)(=O)NC2CCCc3ccccc32)ccc1O (stereo not given),-9.75% (inactive)
7,Cc1nn(-c2ccc(F)cc2)c(C)c1S(=O)(=O)NCc1ccc2c(c1)OCO2,-23% (inactive)
8,CCc1ccc(-n2c(=O)c3ccccc3n(CC(=O)NCCC3=CCCCC3)c2=O)cc1,64.3% (active)
9,CC(C)(C)CC(=O)N1CCc2cc(-c3csc(NC(=O)c4ccccn4)n3)ccc21,2.12% (inactive)
10,C=C(NC(=O)/C(C)=C/C=C\CCCCCC(C)C)C(=O)N/C(=C/OC)C(=O)OC,-61.8% (inactive)
11,CCC(=O)Nc1nc2cc(NC(=O)c3ccc(OC)cc3)ccc2s1,30.9% (active)
12,CC(=O)c1ccc(N2CCN(C(=O)c3ccc4noc(-c5ccccc5)c4c3)CC2)cc1,-0.00315% (inactive)
13,Cc1ccccc1NS(=O)(=O)c1cc2c(cc1Cl)NC(=O)CO2,11.5% (inactive)
14,COc1ccccc1N1CCN(C(=O)CSc2cc(=O)n(C)c3cc(Cl)ccc23)CC1,-7.92% (inactive)
15,Cc1ccc(S(=O)(=O)N2Cc3ccccc3CN3C(=O)NC(=O)C3C2)cc1 (stereo not given),4.38% (inactive)
16,O=C(CN1CCC(c2nc(-c3ccccc3)no2)CC1)Nc1ccccc1,-26.4% (inactive)
17,Cc1ccc(NC(=O)NCc2nnnn2-c2ccccc2)cc1C,-3.49% (inactive)
18,FC(F)(F)Oc1ccc2[nH]c3c(c2c1)CNCC3,7.52% (inactive)
19,CN1CC(c2ncn[nH]2)c2cc(C(=O)NCc3ccccc3)ccc21 (stereo not given),-5% (inactive)
20,COc1cc(C(=O)Nc2ccc(-c3nc4cnccc4o3)cc2)cc(OC)c1OC,-3.38% (inactive)
21,O=C(Nc1cccc2ccccc12)N1CCN(Cc2ccc3c(c2)OCO3)CC1,41% (active)
22,O=C1Nc2ccccc2C1c1c(-c2ccccc2Cl)[nH]c2[nH]c(=O)[nH]c(=O)c12 (stereo not given),8.48% (inactive)
23,CC(=O)N1CC(C)Oc2cc(S(=O)(=O)Nc3ccc(C)cc3C)ccc21 (stereo not given),6.48% (inactive)

row,SMILES,inhibition
1,COc1cccc(NS(=O)(=O)c2ccc(-c3coc(C)n3)cc2)c1,0.103% (inactive)
2,CCOc1ccc2c(c1)c(=O)c(C(=O)c1ccccc1)cn2CC(=O)Nc1ccc(OC)cc1,-0.53% (inactive)
3,COc1ccccc1NC(=O)Nc1ccc(CCc2nc3ccccc3[nH]2)cc1,-12.4% (inactive)
4,Cc1ccn2c(NCCc3ccccc3)c(-c3ccc(O)cc3)nc2c1,20.5% (inactive)
5,O=C(CSc1ncnc2c1oc1ccccc12)NC1CCCC1,61.3% (active)
6,COc1ccc(-c2nc(N(Cc3ccccc3)C(=O)CN3CCOCC3)sc2C)cc1,-13.9% (inactive)
7,Cc1nccc(C2CN(C(=O)CCc3c[nH]c4ccccc34)CCO2)n1 (stereo not given),-0.542% (inactive)
8,Cc1cc(C(=O)Nc2cccc(F)c2)cc2c1N(C)S(=O)(=O)c1ccccc1-2,5.77% (inactive)
9,COc1cccc(C(=O)NCc2ccc(-c3nc4cnccc4o3)cc2)c1,25.2% (inactive)
10,CC1=C(C(=O)Nc2ccccc2)C(c2ccc(OCc3c(Cl)cccc3Cl)cc2)n2ncnc2N1 (stereo not given),69.4% (active)
11,c1coc(CNc2nc(Nc3cccc4ccccc34)nc3ccccc23)c1,83.4% (active)
12,CC1(C)Cc2c(c(-c3ccco3)nc3sc4c(SCCCc5ccccc5)ncnc4c23)CO1,69.7% (active)
13,CC1CCC(NC(=O)Cn2c(=O)[nH]c3ccccc3c2=O)CC1 (stereo not given),41.5% (active)
14,O=C(c1cccnc1)N1CCN(c2cc(-c3ccccc3)[nH]n2)CC1,-26.3% (inactive)
15,Cc1ccc(Nc2nc(O)c(CC(=O)Nc3ccc(C(C)C)cc3)s2)cc1C,6.68% (inactive)
16,NC(=O)c1ccccc1NC(=O)C1CN(c2nc3c(F)cccc3s2)C1,31% (active)
17,O=S(=O)(c1ccc(S(=O)(=O)N2CCN3CCCC3C2)cc1)N1CCOCC1 (stereo not given),-8.52% (inactive)
18,CC(=O)N1c2ccc(S(=O)(=O)NCC3CCC(C(=O)Nc4cccnc4)CC3)cc2CC1C (stereo not given),0.344% (inactive)
19,CCN1C[C@@]23CN(C(=O)c4ccc(OC)cc4)C[C@@H](C[C@@H]2S1(=O)=O)O3,0.859% (inactive)
20,O=C1NCCCCC1NS(=O)(=O)c1ccc2c(c1)CCO2 (stereo not given),2.39% (inactive)
21,CN1CCCCC[C@@H]2[C@@H]1C[C@@H](Cc1ccccc1)N2C(=O)c1cc(C2CC2)[nH]n1,14.4% (inactive)
22,COc1ccc2[nH]c(C)c(CCNC(=O)c3cccs3)c2c1,0.591% (inactive)
23,Cc1ccc(NC(=O)CCn2cnc3c2c(=O)n(C)c(=O)n3C)cc1,-13% (inactive)

row,SMILES,inhibition
1,Cc1noc(-c2cccn(Cc3cc(F)ccc3F)c2=O)n1,5.57% (inactive)
2,NC(=O)c1ccc(NC(=O)Cc2cc(-c3ccc(Cl)cc3)on2)cc1,58.4% (active)
3,Cc1ccc2sc(NC(=O)NC(=O)c3c(Cl)cccc3Cl)nc2c1,36.4% (active)
4,O=C(Cn1cccc(S(=O)(=O)N2CCCC2)c1=O)Nc1ccccc1,-38% (inactive)
5,CC1CCN(C(=O)CSc2ccc3nnc(-c4cccc(F)c4)n3n2)CC1,-2.06% (inactive)
6,Cc1nnc(N2CCN(C(c3ccccc3)c3ccccc3)CC2)[nH]c1=O,-0.696% (inactive)
7,COc1ccccc1CNCc1c(C(=O)O)c(C)n(-c2ccccc2)c1C,6.79% (inactive)
8,CN(CCc1ccccn1)C(=O)c1cc2c(=O)oc3ccccc3c2s1,14.5% (inactive)
9,O=C(NC1CC1)c1nc(-c2ccc(-n3cccc3)cc2)no1,43.1% (active)
10,Cc1ccnc(Nc2nc(-c3ccccc3)c3cc(Cl)ccc3n2)n1,91.1% (active)
11,O=C(NCc1ccco1)c1ccc2c(=O)nc3c(-c4ccc(F)cc4)n[nH]n3c2c1,11.8% (inactive)
12,CC1=C(C(=O)Nc2ccccc2)C(c2cccs2)n2ncnc2N1 (stereo not given),-10.9% (inactive)
13,NC(=O)CN1C(=O)CO[C@H]2CN(Cc3ccc(F)c(F)c3)C[C@H]21,-11.3% (inactive)
14,COc1ccc(NC(=O)Cc2noc(-c3cccc(OC)c3)n2)cc1,35.7% (active)
15,COc1ccc(NC(=O)C2=C(C)Nc3ncnn3C2c2cccc(OCc3ccc(F)cc3)c2)c(OC)c1 (stereo not given),51.9% (active)
16,CSc1cccc(NC(=O)CCc2ccc3nc[nH]c3c2)c1,-17.1% (inactive)
17,COc1cc(NC(=O)c2noc3c2CCc2sccc2-3)cc(OC)c1,48.3% (active)
18,CNc1cnc(CC2CCCN(C(=O)c3scnc3C)CC2)cn1 (stereo not given),-9.92% (inactive)
19,Cc1cc(F)ccc1NC(=O)Cc1n[nH]c(Cc2ccccc2)n1,-9.74% (inactive)
20,CNC(=O)c1cnn2c(C3CCCN(c4ncccn4)C3)ccnc12 (stereo not given),2.6% (inactive)
21,O=C(CSc1nccn1C1CCCCC1)Nc1ccccc1F,20.2% (inactive)
22,CC(C)NC(=O)[C@H](C)NC(=O)N1CCn2c1nc1ccccc12,-12.1% (inactive)
23,COc1ccc(C(=O)Nc2ccc(N)cn2)cc1,12% (inactive)

row,SMILES,inhibition
1,COc1ccc(-c2cc(=O)oc3c(C)c(OCc4ccccc4F)ccc23)cc1,49.1% (active)
2,CN(C(=O)c1ncccn1)[C@H]1CC[C@@]2(C)C[C@H](c3ccccc3)C[C@](C)(O2)[C@@H]1O,3.44% (inactive)
3,O=C(c1ccc(F)cc1)N1CCCC(c2nc(-c3ccccc3)no2)C1 (stereo not given),11.7% (inactive)
4,O=C(Nc1nc(-c2ccc3c(c2)CCN3C(=O)c2ccccc2F)cs1)c1cccnc1,77.7% (active)
5,O=C(Cc1cccc2ccccc12)Nc1nc2ccc(F)cc2s1,23.9% (inactive)
6,COc1ccccc1CC(=O)N1C[C@@H]2C[C@H]1C[C@@H]2NC(=O)c1ccccc1,15.2% (inactive)
7,Cn1c(CCNC(=O)c2ccc(C(C)(C)C)cc2)nc2cccnc21,-167% (inactive)
8,CCCOc1ccc(C2CN3C(=O)N(c4cccc(C(C)=O)c4)C(=O)[C@]3(C)c3[nH]c4ccccc4c32)cc1OCC (stereo not given in full),2.94% (inactive)
9,COc1cc(C)c(CN2CCc3c(nc4cc(-c5cc(C)on5)[nH]n4c3=O)C2)cc1OC,4.84% (inactive)
10,CC(C)[C@H](NC(=O)N1CCn2c1nc1ccccc12)C(=O)NCCc1ccccc1,-12.9% (inactive)
11,CC(=O)Nc1ccc2c(c1)nc(CCN1CCCC1)n2C,-8.68% (inactive)
12,CC1CCc2c(sc(NC(=O)c3cc(-c4ccccc4)nc4ccccc34)c2C(N)=O)C1 (stereo not given),4.55% (inactive)
13,Cc1noc(-c2ccc3nnc(CC(=O)Nc4ccc(C)c(F)c4)n3c2)n1,-2.57% (inactive)
14,O=C(C1CCc2nc(N3CCOCC3)ncc2C1)N1CCCCCC1 (stereo not given),-6.44% (inactive)
15,O=C(CNc1ccc(OC2CCCC2)cc1)N1CCNC1=O,11.8% (inactive)
16,CC(C)(C)C(=O)Nc1ccc(SCc2nnc(-c3ccccc3)o2)cc1,2.2% (inactive)
17,O=C(Cn1c(=O)n(Cc2ccc3c(c2)OCO3)c(=O)c2ccccc21)NCc1ccco1,23% (inactive)
18,COc1cccc(-c2ocnc2C(=O)NCc2ccc(OC)c(OC)c2)c1,-10.8% (inactive)
19,O=C(C1CCN(S(=O)(=O)c2ccc(Cl)cc2)CC1)N1CC[C@@]2(O)CCCC[C@H]2C1,-1.48% (inactive)
20,CCn1c(=O)c(CCC(=O)N2CCN(c3ccccc3)CC2)nc2c(C)nn(-c3ccccc3)c21,5.12% (inactive)
21,COc1cccc([C@@H]2C[C@]3(C)NC(=O)CCCC[C@@H]3N2C(=O)c2cnn(C)c2)c1,-8.06% (inactive)
